Values joined by “and” are separate entries in the source; they are usually repeats but may differ in a detail not shown here. Equal values may be shown once. Results filed as inconclusive are left out. Entries that show only a call come without a potency. Active and inactive are the calls of the source. The call rests on the fitted dose curve.
assay: qHTS assay for small molecules that induce genotoxicity in human embryonic kidney cells expressing luciferase-tagged ATAD5 - cell viability (AID 651634); settings: HEK293T ATAD5-luc cells viability, CellTiter-Fluor, 15.5 h; series mostly up to 83.3 µM; further: nearly all actives have a fitted effect of over 25% in size
How it was run: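 Cytotoxicity counter-readout: after 15.5 hr compound treatment at 37C, live-cell protease activity in ATAD5-luciferase HEK293T cells measured by CellTiter-Fluor fluorescence, 30 min development at 37C.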
Potency means the concentration at half of the fitted maximal effect.

Structure (SMILES) | Potency
c1cc(-c2ccncc2)ccn1 | inactive
CCCCNS(=O)(=O)c1ccccc1 | inactive
CC(C)=CCC/C(C)=C\CO | inactive
CCC(C)CO (stereo not given) | inactive
C[C@]12CC[C@H]3[C@@H](CCC4=CC(=O)CC[C@@]43C)[C@@H]1CC[C@@H]2C(=O)CO | inactive
O=C1c2cccc(O)c2C(=O)c2c(O)cccc21 | inactive
O=C(c1ccc(OCCN2CCCCC2)cc1)c1c(-c2ccc(O)cc2)sc2cc(O)ccc12 | 26.6 µM (active) and 54.5 µM (active)
CNCCCC12CCC(c3ccccc31)c1ccccc12 | inactive
CCOCCOCCO | inactive
C[Si](C)(C)O[Si](C)(C)C | inactive
CC(=O)CC/C=C(\C)CCC=C(C)C | inactive
C[C@]12CCC(=O)C=C1CC[C@@H]1[C@@H]2C(=O)C[C@@]2(C)[C@H]1CC[C@]2(O)C(=O)CO | inactive
CC(C)OB(OC(C)C)OC(C)C | inactive
CC(C)CC(C)(O)C#CC(C)(O)CC(C)C (stereo not given) | inactive
c1ccc2c(c1)Oc1ccccc1S2 | inactive
CC(C)OC=O | inactive
O=C=Nc1ccc(Cc2ccc(N=C=O)cc2)cc1 | inactive
C=C(C)C(=O)OCCOC(=O)C(=C)C | inactive
NNc1ccc(C(=O)O)cc1 | inactive
CN(C)c1nc(N(C)C)nc(N(C)C)n1 | inactive
